# Laboratory results reported in publication PMC4336329 (PLoS ONE, 2015).
# Hit rate of the full screen: of about 310,000 compounds, about 2,200 (0.71%) showed an effect of 50% or more. The effect is printed as a negative number. This excerpt belongs to a sample that is enriched for strong results.
# Molecular target: human ether-à-go-go-related gene (hERG) potassium channel (human, UniProt Q12809)
# Assay: primary screen, population patch clamp on CHO cells stably expressing hERG; higher = less effect of the substance
# human ether-à-go-go-related gene (hERG) potassium channel, sequence (Q12809 whole entry, looked up): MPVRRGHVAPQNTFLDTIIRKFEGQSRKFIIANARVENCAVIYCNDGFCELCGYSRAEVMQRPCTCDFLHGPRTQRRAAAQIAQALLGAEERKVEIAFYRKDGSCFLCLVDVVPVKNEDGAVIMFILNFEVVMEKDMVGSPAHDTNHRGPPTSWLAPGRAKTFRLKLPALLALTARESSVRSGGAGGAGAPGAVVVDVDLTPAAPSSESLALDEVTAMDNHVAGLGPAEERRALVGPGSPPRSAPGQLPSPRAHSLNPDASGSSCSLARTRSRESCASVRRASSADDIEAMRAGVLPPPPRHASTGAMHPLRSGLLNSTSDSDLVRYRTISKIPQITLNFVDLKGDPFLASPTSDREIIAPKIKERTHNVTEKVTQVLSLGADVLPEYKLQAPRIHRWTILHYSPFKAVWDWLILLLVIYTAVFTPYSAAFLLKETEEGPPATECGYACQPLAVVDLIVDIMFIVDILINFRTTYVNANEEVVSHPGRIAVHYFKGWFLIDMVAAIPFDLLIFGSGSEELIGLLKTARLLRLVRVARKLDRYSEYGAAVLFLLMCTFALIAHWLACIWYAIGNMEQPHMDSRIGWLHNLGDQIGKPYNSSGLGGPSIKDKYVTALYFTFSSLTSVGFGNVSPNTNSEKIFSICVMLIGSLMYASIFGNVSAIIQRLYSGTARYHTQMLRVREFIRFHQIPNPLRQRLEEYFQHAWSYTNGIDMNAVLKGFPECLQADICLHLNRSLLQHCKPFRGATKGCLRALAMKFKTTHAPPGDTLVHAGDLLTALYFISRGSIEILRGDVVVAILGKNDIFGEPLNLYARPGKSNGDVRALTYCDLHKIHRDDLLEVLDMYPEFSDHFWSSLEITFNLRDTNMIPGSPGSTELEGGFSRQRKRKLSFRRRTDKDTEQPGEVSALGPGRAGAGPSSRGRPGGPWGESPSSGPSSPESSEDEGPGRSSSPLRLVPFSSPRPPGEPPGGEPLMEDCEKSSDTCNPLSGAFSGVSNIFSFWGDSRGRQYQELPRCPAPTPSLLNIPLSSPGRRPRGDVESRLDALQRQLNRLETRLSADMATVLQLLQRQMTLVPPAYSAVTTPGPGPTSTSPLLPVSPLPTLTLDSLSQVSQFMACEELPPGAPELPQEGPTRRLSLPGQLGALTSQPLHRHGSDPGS
row,Structure (SMILES),"hERG current change (%, negative = inhibition) at 1uM"
1,O=C(NCCCn1ccnc1)/C(=C\c1ccccc1F)NC(=O)c1ccccc1,-42.5%
2,FC(F)(F)c1cccc(N2CCN(C(=S)NCC3CCCO3)CC2)c1 (stereo not drawn),4.59%
3,CCOc1ccc(CN2CCN(Cc3cccn3-c3cccnc3)CC2CCO)cc1 (stereo not drawn),-86.3%
4,O=C(CN(Cc1ccccc1Cl)C(=O)CN1C(=O)CSc2ccccc21)NC1CC1,-30.7%
5,Cc1oc(-c2ccc(Cl)cc2)nc1CN1CCCC(C(=O)N2CCOCC2)C1 (stereo not drawn),-32.9%
6,COC(=O)CC1NCCc2cc(OC)c(OC)cc21 (stereo not drawn),5.12%
7,CCCCCCCC(=O)NNC(=O)c1c(O)c2ccccc2[nH]c1=O,9.8%
8,c1ccc(-c2oc3ncnc(NCCN4CCOCC4)c3c2-c2ccccc2)cc1,9.8%
9,CCCCN1C(=O)C(=O)N(CC(=O)NC2CCCc3ccccc32)C1=O (stereo not drawn),8.35%
10,CC(=O)N1CCN(c2ccc(NC(=O)c3ccc(Br)o3)cc2Cl)CC1,-1.25%
11,O=C(COC(=O)c1ccc2ccccc2n1)c1ccc(F)cc1,-5.55%
12,Cc1nc(-c2nnc(SCC(=O)Nc3cc(Cl)cc(Cl)c3)n2C)cs1,10.6%
13,COc1ccc(OCCN2CCN(C(=O)c3ccc(OC)cc3)CC2)cc1,-90.6%
14,CCN1CCCC1Cn1cnc2c([nH]c3ccc(C)cc32)c1=O (stereo not drawn),-63.4%
15,Cl.c1ccc(CN2C3=NCCCN3c3ccccc32)cc1,-29%
16,COC(=O)C1=C(c2ccc(F)cc2OCc2ccccc2)C[C@@H]2CC[C@H]1N2C(=O)NCc1ccc(Cl)cc1,14.6%
17,CCOC(=O)c1cnc(-n2nc(C)cc2C)nc1NNc1nc(-c2ccccc2)cc(-c2ccccc2)n1,-1.53%
18,Cc1ccc(-c2cc(C(=O)N3CCCc4ccccc43)no2)cc1,-75.5%
19,O=c1[nH]c(CN2CCN(C/C=C/c3ccccc3)CC2)nc2ccccc12,-52.6%
20,Cc1cccc(CSc2ccc3nnc(-c4cccnc4)n3n2)c1,-16%
21,OC(COc1ccc(Cl)cc1)CN1CCN(c2ccccn2)CC1 (stereo not drawn),-37.7%
22,CCNC(=O)NC(=O)C(C)N1C(=O)NC(c2ccccc2)(c2ccccc2)C1=O (stereo not drawn),-2.55%
23,Cc1ccc2nc(N/N=C/c3ccco3)cc(C)c2c1,-62.9%

row,Structure (SMILES),"hERG current change (%, negative = inhibition) at 1uM"
1,C=CC[N+]1(CC=C)CCOCC1.[Br-],34.2%
2,COc1ccc(Nc2nc3ccccc3n2C)cc1,13.1%
3,Cc1ccc(C[n+]2c(-c3ccc(C)cc3)cc(-c3ccc(C)cc3)cc2-c2ccc(C)cc2)cc1.[O-][Cl+3]([O-])([O-])[O-],-61.7%
4,O=C(NCc1ccco1)c1scc2c1OCCO2,6.64%
5,OCCOc1ccc(CN2CCN(CCCc3ccccc3)C(CCO)C2)cc1 (stereo not drawn),-19.8%
6,O=C(C[n+]1cccc(C(=O)Nc2ccccc2)c1)c1ccc([N+](=O)[O-])cc1.[Br-],-61%
7,OC(COC(c1ccc(F)cc1)c1ccc(F)cc1)CN1CCc2ccccc2C1 (stereo not drawn),-9.74%
8,C=CCNC(=O)/C(=C\c1ccc([N+](=O)[O-])cc1)NC(C)=O,8.68%
9,Nc1nc(CN2CCN(c3ccccc3F)CC2)nc(Nc2ccccc2)n1,0.21%
10,Cc1ccc(-n2ncc3c2CCCC3NC(=O)c2csnn2)cc1C (stereo not drawn),2.61%
11,COc1ccc(C(=O)NC(=S)N2CC(C)OC(C)C2)cc1OC (stereo not drawn),7.44%
12,Cc1cc(Nc2cccc([N+](=O)[O-])c2)c2ccccc2n1,-36.7%
13,CCOC(=O)C1=C(Cn2cnc3ccccc32)NC(=O)NC1c1cc(C)ccc1C (stereo not drawn),12.2%
14,COc1cccc(OC)c1OCCCN1CCC(Cc2ccccc2)CC1.O=C(O)C(=O)O,-79.3%
15,O=C(OCCN(CCOC(=O)c1ccncc1)S(=O)(=O)c1cccs1)c1ccncc1,-51.5%
16,CCOC(=O)N1CCC(N2CCCC(C(=O)c3cccc(OC)c3)C2)CC1 (stereo not drawn),-13.2%
17,CC1=C(C(=O)Nc2ccccc2)C(c2coc3ccccc3c2=O)C2=C(CCCC2=O)N1 (stereo not drawn),10.3%
18,Cc1cc(C)c2cc(CN(CCO)C(=O)Nc3ccc(Cl)cc3)c(=O)[nH]c2c1,3.03%
19,CNC(=O)c1cc2cc(OC)ccc2oc1=O,-4.3%
20,CC(Sc1nnc(Nc2ccccc2F)s1)C(=O)NC1CC1 (stereo not drawn),3%
21,CCCC(=O)Nc1nc2c(C)c(Cl)ccc2s1,6.64%
22,COc1ccc(NC(=O)CN2CCCCCC2)cc1OC,7.92%
23,CCN(C(=O)c1cc2c(=O)n3ccccc3nc2n1CCCOC)C1CCCCC1,2.38%

row,Structure (SMILES),"hERG current change (%, negative = inhibition) at 1uM"
1,O=C(O)C(=O)O.c1ccc(COc2ccc(OCCCNC3CCCC3)cc2)cc1,8.41%
2,CCOC(=O)C(=CNNc1c(C)csc1C(=O)OC)C(=O)OCC,16.7%
3,O=C(N/C(=C/c1cccnc1)C(=O)N1CCCCCC1)c1ccccc1,6.71%
4,COc1ccccc1N1CCN(C(=O)CSc2nc3ccccc3nc2N2CCCCC2)CC1,16.5%
5,Cc1cc(C)cc(-c2nnc(SCC(=O)c3ccc4c(c3)OCCO4)o2)c1,16%
6,OCCCNc1ncnc2sc3c(c12)CCN(Cc1ccccc1)C3,7.54%
7,COc1ccc(C(CCN2CCOCC2)c2c(OC)cc(OC)c3c(C)cc(=O)oc23)cc1 (stereo not drawn),-32.6%
8,COc1ccc(NC(=O)Nc2cccc(OC)c2)cc1,-2.63%
9,Cc1cc(C[n+]2ccsc2N)c2ncccc2c1.[Br-],-20.1%
10,CCOC(=O)C1CCCN(CCC(=O)Nc2cc(C)ccc2C)C1.Cl (stereo not drawn),-8.02%
11,CC1(c2ccc(OC(F)F)cc2)NC(=O)N(CC(=O)Nc2ccccc2)C1=O (stereo not drawn),-26.2%
12,O=C(OCC(=O)N(C1CCCCC1)C1CCCCC1)c1ccco1,9.71%
13,COc1ccccc1/C=C(/NC(=O)c1ccccc1)C(=O)NCCCn1ccnc1,13.6%
14,COc1ccc(C2(C#N)CCC(=O)N2c2ccccc2)cc1 (stereo not drawn),8.4%
15,O=C(Nc1ccnn1C1CCN(C2CCC2)CC1)c1ccccc1,16.6%
16,Cc1ccc(CN2CCC(c3nc4ccc(Cl)cc4[nH]3)CC2)cc1,-91.8%
17,CC(C)(C)NC(=O)c1c(F)c(F)c(F)c(F)c1F,4.34%
18,CCN(c1cccc(C)c1)S(=O)(=O)c1ccc(-c2ccc(=O)[nH]n2)o1,12.8%
19,COc1ccc(CCN2CC(C(=O)NCc3ccc(F)cc3)CC2=O)cc1OC (stereo not drawn),6.95%
20,O=C(C[n+]1cn(C(F)F)c2ccccc21)c1ccc(OC(F)F)cc1.[Br-],-53.7%
21,COc1ccc(C(=O)C2CCCN(Cc3ccccn3)C2)c(OC)c1 (stereo not drawn),-3.83%
22,O=C(Cn1cc(/C=C\[N+](=O)[O-])c2ccccc21)Nc1ccccc1,8.45%
23,CCn1c(SCC(=O)c2ccc3c(c2)OCCO3)nnc1C(C)C,7.74%

row,Structure (SMILES),"hERG current change (%, negative = inhibition) at 1uM"
1,CN1CCN(C(=O)c2ccc3c(Cl)c4c(nc3c2)CCCC4)CC1,-0.735%
2,O=C(COC(=O)Cc1c(F)cccc1Cl)NCCC1=CCCCC1,7.46%
3,O=C(CSc1nnc(-c2ccc(Br)cc2)n1CCc1ccccc1)NC1CCS(=O)(=O)C1 (stereo not drawn),-60.7%
4,COCCCn1c(C(=O)Nc2ccc3c(c2)OCO3)cc2c(=O)n3ccccc3nc21,13.5%
5,Cc1ccc2sc(NNC(=O)c3ccc4c(c3)OCCO4)nc2c1C,8.2%
6,O=C(NC1CCN(Cc2cccc([N+](=O)[O-])c2)CC1)c1ccccc1,-3.19%
7,CCC(CC)c1nnc(NC(=O)C23CC4CC(CC(NC(C)=O)(C4)C2)C3)s1,0.699%
8,N=c1n(CCOc2ccccc2)c2ccccc2n1CCN1CCOCC1,-10%
9,CC(C)=CC(=O)N1CCCC(N2CCN(c3ccc(F)cc3)CC2)C1 (stereo not drawn),19.1%
10,COc1ccc(OC)c(S(=O)(=O)NCC(=O)NC2CCCCCC2)c1,16%
11,CCN1CCN(c2ncnc3scc(-c4ccc(C)c(C)c4)c23)CC1,-50.8%
12,COc1ccc(S(=O)(=O)N2CCCC2CNC(=O)C(=O)Nc2ccc(C)cc2)cc1 (stereo not drawn),-0.606%
13,CN(C)Cc1ccc(-c2nc3cccc4c3n2CCNC4=O)cc1,-0.249%
14,CCc1ccccc1NC(=O)CN1CCN(C(=O)C2CCN(C(=O)/C=C/c3ccccc3)CC2)CC1,-74.5%
15,CC(OC(=O)C(C)Oc1ccccc1)C(=O)Nc1ccc(S(=O)(=O)N2CCCCC2)cc1 (stereo not drawn),12.9%
16,Cl.O=[N+]([O-])c1ccc2ncnc(N3CCN(Cc4ccc5c(c4)OCO5)CC3)c2c1,11.4%
17,O=C(c1cccc(C(F)(F)F)c1)C1CCCN(Cc2ccccc2O)C1 (stereo not drawn),13.2%
18,O=C(CCn1nnc2ccccc2c1=O)N[C@@H](Cc1c[nH]c2ccccc12)C(=O)O,11.6%
19,CC(C)c1cc(C(=O)N2CCCC(N3CCN(c4ccc(F)cc4)CC3)C2)no1 (stereo not drawn),-36.4%
20,Cl.OC(COc1ccc(Br)cc1)CN1CCC(Cc2ccccc2)CC1 (stereo not drawn),-83.7%
21,CCOC(=O)c1cnc2ccc(OC)cc2c1NCCN1CCOCC1,-13.3%
